# Assay results: ChEMBL document CHEMBL3988442, “University of Dundee, Small-Polar-MMV Screening Library” (2021)
# In all, about 69,000 compounds went through this assay and about 1,000 (1.4%) showed an effect of 50% or more. Many of the other results were omitted from the sample, so strong results are more common in it than they were.
# Test system: Leishmania donovani
# Assay: Leishmania intramacrophage assay
# Type: functional, organism-based
# Set-up: scale not given: in the data most compounds retested in dose-response had high values
smiles,measurement,setting,value
CO[C@H]1CCN(Cc2ccoc2)C[C@@H]1Cc1ccccc1.O=C(O)C(F)(F)F,Percent Effect,"30.3 µM, […]",25.61%
COc1c(C)cnc(CSc2nnc(NC3CC3)s2)c1C,Percent Effect,"30.3 µM, […]",13.54%
O=C(NCC(=O)N1CCCC(c2ccccc2)CC1)c1ccoc1 (stereo not given),Percent Effect,30 µM,24.45%
O=C([C@H]1CCCO1)N1CCc2ncc(CN3CCOCC3)n2CC1,Percent Effect,"30.3 µM, […]",32.4%
Cc1cnn(CC(C)NCc2ccc(OCC(N)=O)cc2)c1 (stereo not given),Percent Effect,30 µM,8.68%
Cc1c(CN2CC[C@@H](N3CCC(O)CC3)[C@H](O)C2)[nH]c2ccc(Cl)cc12,Percent Effect,"30.3 µM, […]",82.7%
Cc1c(CN2CC[C@@H](N3CCC(O)CC3)[C@H](O)C2)[nH]c2ccc(F)cc12,Percent Effect,"30.3 µM, […]",26.65%
Cc1ccc2[nH]c(CN3CC[C@@H](N4CCN(C)CC4)[C@H](O)C3)c(C)c2c1,Percent Effect,"30.3 µM, […]",23.41%
O=C(c1ccc(S(=O)(=O)NCc2ccon2)cc1)N1CCOCC1,Percent Effect,"30.3 µM, […]",0.2735%
Oc1ccc(-c2c(-c3ccccc3)ncn2C2CCNC2)cc1 (stereo not given),Percent Effect,"30.3 µM, […]",-26.99%
CCOc1ccc(-c2c(-c3ccccc3)ncn2C2CCNC2)cn1 (stereo not given),Percent Effect,"30.3 µM, […]",76.3%
Cc1nc[nH]c1-c1c(-c2ccccc2)ncn1C1CCNC1 (stereo not given),Percent Effect,"30.3 µM, […]",-1.128%
Cc1nc(C)n(CC2CCCN(c3ncnc4ccccc34)C2)n1 (stereo not given),Percent Effect,30 µM,54.57%
CCc1nc(CN2CCCN(c3ncnc4ccccc34)CC2)no1,Percent Effect,"30 µM, 30.03 µM",55.68%
Cc1nc(C)n(CC2CCCN(c3ncnc4c3CCC4)C2)n1 (stereo not given),Percent Effect,"30 µM, 30.03 µM",28.07%
Cc1nc(CN2CCN(c3ncnc4ccccc34)CC2)no1,Percent Effect,"30.3 µM, […]",19.7%
Cc1nc(C)n(CC2CCCN(c3ncnc4ccsc34)C2)n1 (stereo not given),Percent Effect,"30 µM, 30.03 µM",35.24%
Cc1nc(C)n(CC2CCCN(c3ncnc4[nH]ccc34)C2)n1 (stereo not given),Percent Effect,"30 µM, 30.03 µM",52.77%
Cc1nc(C)n(CC2CN(c3ncnc4[nH]ccc34)CCO2)n1 (stereo not given),Percent Effect,"30 µM, 30.03 µM",-5.028%
Cc1nc(C)n(CC2CCCN(c3ncnc4sccc34)C2)n1 (stereo not given),Percent Effect,"30 µM, 30.03 µM",-10.34%
CCc1nc(CN2CCCN(c3ncnc4ccsc34)CC2)no1,Percent Effect,"30.3 µM, […]",27.83%
COCC1CN(C(=O)COc2ccccc2C)Cc2ncn(C)c21.O=C(O)C(F)(F)F (stereo not given),Percent Effect,"30.3 µM, […]",12.02%
Cc1ccc(CN2CCn3c(COc4cccnc4)cnc3C2C)o1.O=C(O)C(F)(F)F.O=C(O)C(F)(F)F (stereo not given),Percent Effect,"30.3 µM, […]",-4.64%
CCCn1cc(C(=O)N[C@H]2CC[C@H](n3cnnc3)CC2)c(C)n1,Percent Effect,"30.3 µM, […]",11.19%
O=C(O)C(F)(F)F.O=S(=O)(c1cccs1)N1CC[C@H]2[C@H]1CCN2c1ncccn1,Percent Effect,"30.3 µM, […]",-1.813%
Cc1csc(CN2C[C@@H]3CN(S(C)(=O)=O)CCO[C@@H]3C2)n1,Percent Effect,"30.3 µM, […]",20.2%
Cc1ccc(CN2C[C@@H]3CN(CC4CCOCC4)CCO[C@@H]3C2)s1.O=C(O)C(F)(F)F.O=C(O)C(F)(F)F,Percent Effect,"30.3 µM, […]",24.65%
Cc1csc(CN2C[C@@H]3CN(CC4CCOCC4)CCO[C@@H]3C2)n1,Percent Effect,"30.3 µM, […]",53.9%
Cc1nc(C(=O)N2CCCC2c2cncc(CN3CCCC3)n2)co1 (stereo not given),Percent Effect,"30.3 µM, […]",16.43%
COc1ccc(CC(=O)N2CCCC(n3nc(C)cc3C)C2)cc1F (stereo not given),Percent Effect,30 µM,18.37%
CC(C)CNc1nc(C(=O)/N=c2\[nH]nc(C(C)(C)C)s2)cs1,Percent Effect,"30 µM, 30.03 µM",-9.293%
Cc1cs/c(=N/C(=O)c2csc(NCC(C)C)n2)[nH]1,Percent Effect,"30.3 µM, […]",8.971%
CCN(CC)C(=O)CCCNC(=O)c1csc(NC2CC2)n1,Percent Effect,"30.3 µM, […]",-2.373%
Cc1[nH]/c(=N\C(=O)c2csc(NC3CCCC3)n2)sc1C,Percent Effect,"30.3 µM, […]",100.1%
Cc1[nH]/c(=N\C(=O)c2csc(NC3CC3)n2)sc1C,Percent Effect,"30 µM, 30.03 µM",70.25%
Cc1[nH]/c(=N\C(=O)c2csc(NCC(C)C)n2)sc1C,Percent Effect,"30 µM, 30.03 µM",87.72%
CC(C)(C)[S+]([O-])CCNC(=O)c1csc(NC2CC2)n1 (stereo not given),Percent Effect,"30.3 µM, […]",-31.46%
CN1CCN(C(=O)CCc2cc(Br)cs2)CC1,Percent Effect,"30.3 µM, […]",1.944%
O=C(Cc1ccsc1)N1CCN(CC2CC2)c2ncccc2C1.O=C(O)C(F)(F)F,Percent Effect,"30.3 µM, […]",13.41%
CC(C)c1cc(C(F)(F)F)n2nc(C3CCN(S(C)(=O)=O)C3)cc2n1 (stereo not given),Percent Effect,"30.3 µM, […]",14.63%
COc1ccc2[nH]cc(C(=O)N3C[C@@H](O)[C@H](N4CCOCC4)C3)c2c1,Percent Effect,"30.3 µM, […]",10.77%
COc1ccccc1OCc1cc(C(=O)N2CCOCC2CO)n[nH]1 (stereo not given),Percent Effect,"30.3 µM, […]",28.86%
CCc1ccc(CN(Cc2ccccc2)CC(C)CO)nc1 (stereo not given),Percent Effect,"30.3 µM, […]",7.862%
CC(c1nc(C2CC2)no1)N1CCN(CCS(C)(=O)=O)CC1 (stereo not given),Percent Effect,"30.3 µM, […]",50.3%
COCCN1CCN(C(C)c2nc(C3CC3)no2)CC1 (stereo not given),Percent Effect,30 µM,-7.952%
CC(C)OCCN1CCN(C(C)c2nc(C3CC3)no2)CC1 (stereo not given),Percent Effect,30 µM,6.668%
Clc1snnc1CN1CCN(c2nccs2)CC1,Percent Effect,"30.3 µM, […]",-11.24%
COc1ccccc1CC(C)CC(=O)N(C)Cc1cc(C)on1 (stereo not given),Percent Effect,"30.3 µM, […]",6.655%
COc1ccccc1CC(C)CC(=O)O (stereo not given),Percent Effect,"30.3 µM, […]",41.22%
CCC(CC(=O)NS(=O)(=O)C(C)C)c1ccccc1 (stereo not given),Percent Effect,"30.3 µM, […]",-1.743%
